Shown are actives, neighbours in structure and some others; about 27% of the full set was active somewhere.
CYP2C19 inh – blockers of cytochrome P450 2C19 activity – biochemical, luminescence, ADME assay, primary screen; P33261; CYP2C19 Supersomes, luciferin-H EGE luminescence, 30 min; inhibition, % at 5 µM; 21% of 96,000 active;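 active = CYP2C19 inhibition above a set limit at 5 µM in the primary screen, cut at about 50% in these data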;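 also: plate controls were negative control wells for no effect and 2.5 mM tranylcypromine positive control for full effect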
sEH act – soluble epoxide hydrolase activators, primary screen, biochemical, human sEH; purified human sEH enzymatic activity, activator screen; activation, % at 2 µM; 0.04% of 91,000 active; AID 717, 2007; in the data active = activation above about 37%
CYP2C9 activ – human CYP2C9 activators, primary screen, biochemical, luminescence; recombinant CYP2C9, luciferin-H conversion; stronger effect = higher value; factor 1 = untreated enzyme, 0 = blocked; Cytochrome P450 2C9 (Homo sapiens), P11712; activation factor at 5 µM; 1.4% of 96,000 active;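 active = activation factor of 2 or more for CYP2C9 at a 5 µM dose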;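 also: 0 = sulfaphenazole-blocked wells and 1 = vehicle-only wells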
Target sequence (P11712 whole entry, looked up): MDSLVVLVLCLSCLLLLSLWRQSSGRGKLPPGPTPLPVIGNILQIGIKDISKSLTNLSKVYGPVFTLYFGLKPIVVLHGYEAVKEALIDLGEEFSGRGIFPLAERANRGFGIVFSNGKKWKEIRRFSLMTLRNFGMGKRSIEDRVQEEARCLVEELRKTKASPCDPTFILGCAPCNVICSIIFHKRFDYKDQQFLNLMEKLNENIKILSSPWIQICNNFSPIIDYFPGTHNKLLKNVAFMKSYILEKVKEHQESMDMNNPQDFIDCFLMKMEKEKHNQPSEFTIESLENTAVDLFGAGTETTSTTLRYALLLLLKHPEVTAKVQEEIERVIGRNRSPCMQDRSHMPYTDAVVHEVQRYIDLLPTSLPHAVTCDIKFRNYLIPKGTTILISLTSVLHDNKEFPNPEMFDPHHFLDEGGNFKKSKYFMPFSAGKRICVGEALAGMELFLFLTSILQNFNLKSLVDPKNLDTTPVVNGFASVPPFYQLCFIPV
sEH inhibitor – soluble epoxide hydrolase inhibitors, primary screen, biochemical, human sEH; AID 707, 2007; Bifunctional epoxide hydrolase 2 (Homo sapiens), P34913; inhibition, % at 2 µM; 0.34% of 91,000 active; recombinant human sEH enzymatic activity assay; in the data active = inhibition above about 80%
CYP2C19 activ – human CYP2C19 activators, primary screen, biochemical, luminescence; recombinant CYP2C19, luciferin-H EGE luminescence; stronger effect = higher value; 0 = fully inhibited enzyme, 1 = untreated enzyme; activation factor at 5 µM; 96,000 tested, under 10 active; AID 1025, 2008;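 active = activation factor of at least 2 at 5 µM in the primary screen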;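 also: 0 = wells with 2.5 mM tranylcypromine and 1 = vehicle-only wells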
CYP2C9 inh – blockers of cytochrome P450 2C9 activity – biochemical, luminescence, ADME assay, primary screen | P11712 | CYP2C9 Supersomes, luciferin-H conversion | inhibition, % at 5 µM | 20% of 96,000 active | AID 777, 2007;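 active = blocking of liver enzyme CYP2C9 beyond about 50% at 5 µM, limit read from the data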
* hit, by the source's call; / = no result given.

SMILES	CYP2C19 inh	sEH act	CYP2C9 activ	sEH inhibitor	CYP2C19 activ	CYP2C9 inh
Cn1c(SCc2ccc(F)cc2)nnc1-c1cccs1	37.9	14.3	0.9	-14.8	0.6	9.6
CCOC(=O)C1=C(O)/C(=C\c2cccc(OC)c2)N=C1C	65.4*	-7.0	0.7	7.1	0.3	27.7
COc1ccc(Cl)cc1Nc1nc(C)cc(=O)[nH]1	4.2	7.4	1	-3.4	1	4.9
COc1ccccc1-c1nnc(SCC(=O)OC(C)C)o1	58.7*	7.5	1.3	-4.4	0.4	-34.0
CCOC(=O)C(NCc1ccco1)(NC(=O)c1ccccc1)C(F)(F)F (stereo unspecified)	75.9*	2.1	0.6	-0.7	0.2	43.6
Cc1nc(C(=O)Nc2cccc(Cl)c2)nn1-c1cc(OC(C)C)c(Cl)cc1Cl	62.3*	-4.1	0.3	6.2	0.4	69.7*
CC1Cc2ccccc2N1S(=O)(=O)c1cccc(C(=O)NC2CC2)c1 (stereo unspecified)	36.5	/	1.7	/	0.6	-70.2
COCCOC(=O)C1=C(C)N(Cc2ccccc2)C(=O)NC1c1cccc(OC)c1OC (stereo unspecified)	99.3*	2.9	0.1	-5.2	0	90.4*
O=C(CCNc1ccccc1)c1ccc2c(c1)OCO2	63.1*	10.0	0.5	-11.7	0.4	47.5
CN1CCN(c2nc(N3CCN(c4ccccc4)CC3)ncc2F)CC1	61.8*	0.7	0.8	4.4	0.4	19.4
COc1cccc(C(=O)NCc2nnc(SCC(=O)Nc3nccs3)n2-c2cccc(C)c2)c1	/	10.6	/	-10.0	/	/
CCOC(=O)C1=C(C)NC(=O)NC1c1cc2c(cc1Br)OCO2 (stereo unspecified)	/	-5.5	/	4.8	/	/
Cc1ccccc1OCC(=O)Nc1ccc2c(c1)COC2=O	24.2	-5.4	0.7	5.9	0.8	25.7
CCCC(=O)Nc1cc(OC)c(NC(=O)NC2CCCCC2)cc1OC	-2.2	-66.0	0.9	66.5	1	6.0
Cc1ccc(C(C)C)c(OCCNC(=O)c2cncc(Br)c2)c1	71.8*	-66.6	0.4	66.6	0.3	63.1*
CCn1c(=O)c(C(=O)NCCCO)c(O)c2ccccc21	12.2	-1.3	1	1.0	0.9	1.3
COc1ccc(-c2nc(S(=O)(=O)c3ccc(C)cc3)c(N3CCCC3)o2)cc1	13.6	2.0	1	0.2	0.9	-1.0
COc1ccc(-n2c(-c3ccco3)n[nH]c2=S)cc1	42.4	-1.7	1	2.3	0.6	-3.9
CC(C)C(C(=O)Nc1ccc2c(c1)OCO2)N1C(=O)c2ccccc2C1=O (stereo unspecified)	49.0	-0.7	0.5	2.0	0.5	52.4*
COC(=O)CSc1nc(N)nc(C)c1Br	-4.2	/	1.1	/	1	-7.4
O=C(COC(=O)c1ccco1)Nc1ccc2c(c1)OCO2	33.7	/	0.9	/	0.7	9.1
c1ccc(N2CCN(c3ccccc3)C2c2cccnc2)cc1	/	5.4	/	-0.2	/	/
CCOc1ccccc1C(=O)OCC(=O)Nc1ccc(N2CCCCC2)cc1	2.6	-65.7	0.8	66.6	1	21.8
COc1cccc(CNc2nc3ccccc3n2CCN2CCCCC2)c1	49.9	/	0.5	/	0.5	52.3*
O=C(c1ccco1)N(CCCN1CCOCC1)c1nc(-c2ccc(Cl)cc2)cs1	87.1*	8.7	0.1	-6.8	0.1	92.5*
SMILES	CYP2C19 inh	sEH act	CYP2C9 activ	sEH inhibitor	CYP2C19 activ	CYP2C9 inh
O=C(NCc1ccc2c(c1)OCO2)c1cc2ccccc2o1	29.8	-8.1	0.1	10.5	0.7	88.7*
CCOc1ccccc1OCC(=O)Nc1ccc(N2CCCCC2)cc1	3.5	-4.3	2.6*	3.9	1	-155.8
CC1CCN(CC(=O)Nc2ccccc2C#N)CC1	75.2*	3.6	0.7	1.5	0.2	30.9
COc1ccc(CCNC(=O)CN(c2ccc(OC)c(OC)c2)S(C)(=O)=O)cc1OC	2.8	9.6	0.8	-6.9	1	15.5
Cc1onc(-c2c(F)cccc2Cl)c1C(=O)N1CCCc2ccccc21	66.4*	8.6	0.7	-9.1	0.3	25.7
O=C(NC1CCCCC1)C1CCCN1C(=O)NCc1ccccc1 (stereo unspecified)	9.3	-13.6	0.8	15.4	0.9	23.5
CCOCCn1c(SCCc2ccccc2)nc2c1c(=O)[nH]c(=O)n2C	14.8	/	0.3	/	0.9	73.5*
Cc1onc(-c2ccccc2Cl)c1C(=O)Nc1ccc(-n2nncc2-c2ccco2)cc1	99.4*	20.0	0.1	-18.8	0	92.8*
COc1cccc(C2C(C(=O)c3cccs3)=C(O)C(=O)N2c2cc(C)on2)c1 (stereo unspecified)	17.8	/	0.4	/	0.8	57.7*
Cc1[nH]c2ccccc2c1C(=O)Cn1c(=O)oc2ccccc21	62.3*	1.0	0.4	-1.3	0.4	57.9*
CCCOC(=O)Nc1cccc(C(C)=O)c1	/	7.7	/	-7.7	/	/
CCc1ccccc1OCC(=O)NC1CCCC1	92.9*	-21.5	0.6	17.2	0.1	35.9
Cc1cc(OCC(=O)N(C)C)c2c(-c3ccccc3)cc(=O)oc2c1	16.4	/	0.4	/	0.8	63.6*
CCOC(=O)c1cc2sccc2n1CC(=O)OC	49.4	14.1	0.8	-11.7	0.5	23.0
COc1ccc(-c2noc(CCCC(=O)Nc3ccc(C(N)=O)cc3)n2)cc1	-7.4	6.7	0.9	-5.8	1.1	10.1
O=C(NCc1ccco1)c1ccc(Cl)c(S(=O)(=O)N2CCOCC2)c1	32.3	-5.3	0.7	10.2	0.7	30.5
Cc1cc(NCc2ccccc2)nc(-c2ccccc2O)n1	29.7	/	0.3	/	0.7	65.4*
Cc1cc(C)c(S(=O)(=O)NCCn2ccc3ccccc32)c(C)c1	48.7	5.4	0.1	-7.1	0.5	87.1*
COCCNc1ncnc2c1cnn2Cc1ccc(Cl)cc1	81.6*	-0.5	1.2	0.8	0.2	-15.4
Cc1cccc(-c2nc3c(c(SCC(N)=O)n2)CCCC3)c1	/	-6.5	/	11.2	/	/
CC(=O)Nc1ccc(S(=O)(=O)CCC#N)cc1	/	4.8	/	-4.8	/	/
CCOC(=O)c1c(NC(=O)c2ccc(Cl)s2)sc(C)c1C	-0.4	/	0.9	/	1	7.1
COC(=O)c1[nH]c2ccc(C)cc2c1NC(=O)CN1CCc2cc(OC)c(OC)cc2C1	67.4*	14.4	0.2	-14.8	0.3	80.6*
Cc1cccc(C)c1NC(=O)Cn1nc(-c2ccccc2)nc1-c1ccccc1	41.0	/	0.3	/	0.6	66.0*
COc1cc(C=O)c(Br)cc1OC1CCCC1	22.1	-5.7	0.9	6.0	0.8	11.4
Cc1cc(Nc2ccccc2)nc(-c2ccccc2O)n1	-17.9	0.3	1	-0.3	1.2	4.6
CCn1c(SCC(=O)NCc2ccco2)nnc1-c1cccs1	34.1	-0.5	0.6	3.4	0.7	36.2

Screening data as filed in PubChem.
